The values below come from PubChem BioAssay.

Activity calls are given as the source filed them.

Tested on in the first assay: not listed separately
Briefly: budding yeast growth modifiers under rapamycin – strain BY4716, OD600, 96 h, primary screen (AID 1091). Note: test concentration not given here. To be noted: S. cerevisiae BY4716 + rapamycin, higher = more signal, called active from +8 up or from −8 down.
Take `CC(=O)OC[C@H]1O[C@@H](ON=C2[C@H]3CCn4c(=O)n(-c5ccccc5)c(=O)n4[C@H]3[C@H](O)[C@@H]3O[C@H]23)[C@H](OC(C)=O)[C@@H](OC(C)=O)[C@@H]1OC(C)=O`: the z-score was 0.083 (inactive).

`O=C1CCCC=C1C(O)COCc1ccccc1` (stereo unspecified): the z-score was 0.456 (inactive).

`C[C@H]1CC[C@@H](C(=O)O)N[C@@H]1c1cccc(N2CCCC2=O)c1`: the z-score is 0.374 (inactive).

Take `COC(=O)[C@H](C)NC(=O)CCC1CC(OC(=O)NCc2ccc3c(c2)OCO3)CC2(CCCC(COC(=O)NCCCN3CCCC3=O)O2)O1` (stereo partly specified): the z-score was 0.502 (inactive).

With `CC(C)(C)N1C(=O)[C@H]2[C@@H]3C(=CC[C@H]2C1=O)C(=O)[C@H]1O[C@H]1[C@H]3O`, the z-score was -1.63 (inactive).

`CCOC(=O)NN=C1C[C@@H](O)[C@@H](O)[C@@H]2[C@@H]3C(=O)N(C[C@@H]4CCCO4)C(=O)[C@@H]3CC[C@H]12`: the z-score was -0.0602 (inactive).

With `CC(C)=CCCC(C)=CCON=C1C[C@@H](O)[C@@H](O)[C@@H]2[C@@H]3C(=O)N(Cc4ccc5c(c4)OCO5)C(=O)[C@@H]3CC[C@H]12`, the z-score was -0.251 (inactive).

Turning to `CC(=O)OC[C@H]1O[C@H](CC=NOC(C)CN2CCCCc3nc(C)c(C)cc32)C=C[C@@H]1OC(C)=O` (stereo partly specified), the z-score was -0.151 (inactive).

As for `CCOC(=O)[C@H](Cc1ccccc1)NC(=O)CCC1CC(OC(=O)NCCc2ccc(F)cc2)CC2(CCCC(COC(=O)NCc3cccc(C(F)(F)F)c3)O2)O1` (stereo partly specified), the z-score was 0.029 (inactive).

Regarding `O=C1C=C[C@@H](O)[C@@H]2[C@@H]3C(=O)N(Cc4ccc5c(c4)OCO5)C(=O)[C@@H]3CC[C@@H]12`, the z-score was 0.621 (inactive).

Consider `O=C1CCCC=C1C(O)c1ccc([N+](=O)[O-])cc1` (stereo unspecified), for which the z-score is -0.289 (inactive).

For the molecule `COC(=O)CC=C[C@@H](C)[C@@H](C=NOC(C)CN1CCCCc2nc(C)c(C)cc21)NS(=O)(=O)c1ccc(C)cc1` (stereo partly specified), the z-score was 0.121 (inactive).

Take `CC(CCC(=O)OC[C@H]1O[C@H](C#Cc2ccccc2)C=C[C@@H]1Oc1ccc(C)cc1)=NOC(C)CN1CCCc2nc(C)c(C)cc21` (stereo partly specified): the z-score is -0.49 (inactive).

Consider `CCN1C(=O)[C@H]2[C@H]3[C@H](O)[C@H](O)CC(=NO[C@H](C)c4cn([C@@H]5COC[C@H]5O)nn4)[C@@H]3CC[C@H]2C1=O`, for which the z-score was 1.36 (inactive).

For the molecule `COc1ccc(-c2cnnc(CCCn3ccnc3-c3ccccc3)n2)cc1`, the z-score was 1.36 (inactive).

The next assay deals with Torsin-1A-interacting protein 2 (Homo sapiens) (UniProt Q8NFQ8). Briefly: small molecules binding lysate-expressed LULL1 – cell lysate, human LULL1 lysate, 635/667 nm fluorescence, primary screen (AID 1092).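 Note: probe is lysate of COS7 cells overexpressing human LULL1; score merges per-feature 667 nm fluorescence with signal-to-noise.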 The following applies: small-molecule microarray, hLULL1 lysate binding, 635 nm fluorescence; higher = more signal.
Sequence of Torsin-1A-interacting protein 2 (Homo sapiens) (Q8NFQ8 whole entry, looked up): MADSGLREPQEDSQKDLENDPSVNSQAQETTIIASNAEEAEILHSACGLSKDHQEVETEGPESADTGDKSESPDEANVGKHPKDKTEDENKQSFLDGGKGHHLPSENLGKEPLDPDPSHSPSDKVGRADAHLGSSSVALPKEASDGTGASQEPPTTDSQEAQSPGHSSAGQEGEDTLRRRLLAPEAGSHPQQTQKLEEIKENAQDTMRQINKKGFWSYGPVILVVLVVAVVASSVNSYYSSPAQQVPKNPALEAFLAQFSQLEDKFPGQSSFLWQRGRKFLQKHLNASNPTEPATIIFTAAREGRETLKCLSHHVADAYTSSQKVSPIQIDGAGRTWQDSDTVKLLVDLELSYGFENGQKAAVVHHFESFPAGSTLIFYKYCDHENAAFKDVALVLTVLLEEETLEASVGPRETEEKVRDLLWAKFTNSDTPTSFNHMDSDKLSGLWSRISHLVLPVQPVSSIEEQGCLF
`O=C1C=C[C@@H](O)[C@@H]2[C@@H]3C(=O)N(C4CCCCC4)C(=O)[C@@H]3CC[C@@H]12` yielded a composite z-score of 0.548.

`C[C@@H]1CC[C@H]2C(=O)OC(Cc3ccccc3)CN2[C@H]1c1ccc(Br)cc1` (stereo partly specified): the composite z-score was found to be 1.18.

Molecule `O=C1[C@H]2[C@H]3[C@H](O)[C@H](O)CC(=NO[C@@H]4O[C@H](CO)[C@@H](O)[C@H](O)[C@H]4O)[C@H]3CC[C@H]2C(=O)N1c1ccc(F)cc1F` gave a composite z-score of 0.0348.

In turn, `COc1ccc(COC(=O)NN=C2C[C@@H](O)[C@@H](O)[C@@H]3[C@@H]4C(=O)N([C@@H](C)c5ccccc5)C(=O)[C@@H]4CC[C@H]23)cc1` came in with a composite z-score of 0.621.

`CC(=O)OC[C@H]1O[C@H](CC=NO[C@H](C)c2cn([C@@H]3COC[C@H]3O)nn2)C=C[C@@H]1OC(C)=O`: the composite z-score was -0.3.

Turning to `COc1ccc(O[C@H]2C=C[C@@H](c3ccccc3)O[C@@H]2CO)cc1`, the composite z-score worked out at 0.0141.

For the molecule `CCOC(=O)[C@H](Cc1ccccc1)NC(=O)CCC1CC(OC(=O)NCCc2ccc(F)cc2)CC2(CCCC(COC(=O)NCCOc3ccccc3)O2)O1` (stereo partly specified), the composite z-score came out at 2.18.

The molecule `O=C1C[C@@H](O)[C@@H](O)[C@@H]2[C@@H]3C(=O)N(C4CCCCC4)C(=O)[C@@H]3CC[C@@H]12` displayed a composite z-score of 0.905.

Regarding `CC(CCN1CCCCc2nc(C)c(C)cc21)=NO[C@@H](C)c1cc(-c2c(C)cc(C)cc2C)no1`, the composite z-score was -0.745.

The molecule `CCOC(=O)[C@H](CC(C)C)NC(=O)CCC1CC(OC(=O)NCc2ccc3c(c2)OCO3)CC2(CCCC(COC(=O)NCCOc3ccccc3)O2)O1` (stereo partly specified) registered a composite z-score of 1.68.

Molecule `C=CC[C@@H]1C=C[C@H](ON=C(C)CCN2CCCc3nc(C)c(C)cc32)[C@@H](CO)O1` gave a composite z-score of 0.644.

`O=C1CCCC=C1C(O)C1CCCCC1` (stereo unspecified) gave a composite z-score of 0.2.

As to `CO[C@H]1COC(=O)CC=C[C@H](C)[C@H](OC)COC(=O)[C@@H](C)NC(=O)CC=C[C@@H]1C`, the composite z-score was found to be 0.525.

Regarding `COC(=O)CC=C[C@@H](C)[C@@H](C=NOC[C@@H](C)[C@H](OCc1ccccc1)C(C)C)OC`, the composite z-score turned out to be 0.227.

The molecule `CC(C)CON=C1C[C@@H](O)[C@@H](O)[C@@H]2[C@@H]3C(=O)N(C(C)(C)C)C(=O)[C@@H]3CC[C@@H]12` gave a composite z-score of -0.495.

Molecule `CC1(C)O[C@H]2OC([C@H](O)CON3C(=O)c4ccccc4C3=O)[C@H](O)[C@H]2O1` (stereo partly specified) returned a composite z-score of -0.061.

Regarding `CCOC(=O)CCN1C(=O)[C@H]2[C@H]3[C@H](O)[C@H](O)CC(=NNC(=O)OCC)[C@H]3CC[C@H]2C1=O`, the composite z-score was determined as 0.0756.

Regarding `CCN(CC)CC(O)CN1CCCCc2nc(C)c(C)cc21` (stereo unspecified), the composite z-score amounted to 0.657.

`CC(C)=NO[C@@H](C)c1cn([C@H](CO)Cc2ccccc2)nn1`: the composite z-score worked out at 1.03.

For the molecule `O=C(NN=C1C[C@@H](O)[C@@H](O)[C@@H]2[C@@H]3C(=O)N(Cc4ccccc4)C(=O)[C@@H]3CC[C@H]12)OCc1ccccc1`, the composite z-score is -0.845.

Consider `CCOC(=O)CCN1C(=O)[C@H]2[C@H]3[C@H](O)[C@H](O)CC(=NOCC=C(C)CCC=C(C)C)[C@H]3CC[C@H]2C1=O`, for which the composite z-score is 0.0139.

As for `CC(=O)OC[C@H]1O[C@@H](ON=C2[C@H]3CCn4c(=O)n(-c5ccccc5)c(=O)n4[C@H]3[C@H](O)[C@@H]3O[C@H]23)[C@H](OC(C)=O)[C@@H](OC(C)=O)[C@@H]1OC(C)=O`, the composite z-score came out at 1.37.

In turn, `O=C1CCCC=C1C(O)COCc1ccccc1` (stereo unspecified) yielded a composite z-score of -0.395.

In turn, `C[C@H]1CC[C@@H](C(=O)O)N[C@@H]1c1cccc(N2CCCC2=O)c1` had a composite z-score of 0.283.

The molecule `COC(=O)[C@H](C)NC(=O)CCC1CC(OC(=O)NCc2ccc3c(c2)OCO3)CC2(CCCC(COC(=O)NCCCN3CCCC3=O)O2)O1` (stereo partly specified) gave a composite z-score of 0.908.

`CC(C)(C)N1C(=O)[C@H]2[C@@H]3C(=CC[C@H]2C1=O)C(=O)[C@H]1O[C@H]1[C@H]3O` yielded a composite z-score of -0.758.

On to `CCOC(=O)NN=C1C[C@@H](O)[C@@H](O)[C@@H]2[C@@H]3C(=O)N(C[C@@H]4CCCO4)C(=O)[C@@H]3CC[C@H]12`, for which the composite z-score turned out to be 0.448.

`CC(C)=CCCC(C)=CCON=C1C[C@@H](O)[C@@H](O)[C@@H]2[C@@H]3C(=O)N(Cc4ccc5c(c4)OCO5)C(=O)[C@@H]3CC[C@H]12`: the composite z-score was found to be 1.93.

Turning to `CC(=O)OC[C@H]1O[C@H](CC=NOC(C)CN2CCCCc3nc(C)c(C)cc32)C=C[C@@H]1OC(C)=O` (stereo partly specified), the composite z-score was 1.51.

In turn, `CCOC(=O)[C@H](Cc1ccccc1)NC(=O)CCC1CC(OC(=O)NCCc2ccc(F)cc2)CC2(CCCC(COC(=O)NCc3cccc(C(F)(F)F)c3)O2)O1` (stereo partly specified) came in with a composite z-score of 2.9.

As to `O=C1C=C[C@@H](O)[C@@H]2[C@@H]3C(=O)N(Cc4ccc5c(c4)OCO5)C(=O)[C@@H]3CC[C@@H]12`, the composite z-score worked out at 0.221.

As to `O=C1CCCC=C1C(O)c1ccc([N+](=O)[O-])cc1` (stereo unspecified), the composite z-score is -0.33.

`COC(=O)CC=C[C@@H](C)[C@@H](C=NOC(C)CN1CCCCc2nc(C)c(C)cc21)NS(=O)(=O)c1ccc(C)cc1` (stereo partly specified) gave a composite z-score of -0.137.

`CC(CCC(=O)OC[C@H]1O[C@H](C#Cc2ccccc2)C=C[C@@H]1Oc1ccc(C)cc1)=NOC(C)CN1CCCc2nc(C)c(C)cc21` (stereo partly specified) gave a composite z-score of 1.5.

For the molecule `CCN1C(=O)[C@H]2[C@H]3[C@H](O)[C@H](O)CC(=NO[C@H](C)c4cn([C@@H]5COC[C@H]5O)nn4)[C@@H]3CC[C@H]2C1=O`, the composite z-score came to 0.413.

For the molecule `COc1ccc(-c2cnnc(CCCn3ccnc3-c3ccccc3)n2)cc1`, the composite z-score came out at 0.662.
